In PubChem BioAssay AID602254 (Broad Institute, 2012):
The campaign covered roughly 1,000 compounds. Fewer than 10 were called active.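 Rule for the calls: active = fitted half-maximal concentration no higher than twice the top valid tested dose, with signal falling; inconclusive = flat curve with 30 to 70% inhibition, or poor fit; inactive = the rest.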 Only a sample is shown. Entries with a potency or affinity are not part of this list.

These compounds were tested against Golgi-associated PDZ and coiled-coil motif-containing protein (Homo sapiens) (UniProt Q9HD26) (assay: CAL PDZ domain peptide-binding inhibitors, dose response, biochemical, fluorescence polarization, untagged CAL PDZ, cherry-pick, set 2 (AID 602254;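 note: 0% = DMSO neutral control and -100% = unlabeled peptide PRC23 positive control; more negative means stronger blocking of peptide binding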)). Conditions: Purified CAL PDZ, TMR peptide fluorescence polarization; series mostly up to 60 µM; activity change, negative = inhibition: at the top concentration.

Activity change, negative = inhibition, inactive:
COc1ccc(CC(=O)Nc2ccc(S(=O)(=O)Nc3cc(C)on3)cc2)cc1 2.22%
COc1ccccc1N1CCN(/N=C/c2ccc(O)cc2O)CC1 -1.14%
O=C(Nc1ccnn1C1CCN(CC2CC=CCC2)CC1)c1ccccc1Cl (stereo not given) -1.42%
COc1cccc(NC(=O)c2ccc3nsnc3c2)c1 1.47%
O=C(NCCCN1CCOCC1)c1ccc2c(c1)N(Cc1ccccc1)CCS2 7.62%
Cc1ccc(NC(=O)COc2ccccc2C(=O)NCCc2ccccc2)cc1 1.91%
O=C(COC(=O)c1ccc(NC(=O)C2CC=CCC2C(=O)O)cc1)c1ccccc1 (stereo not given) 4.39%
CCOC(=O)c1c(NC(=O)C2CCCCC2)sc2c1CCN(CC)C2 -0.655%
COc1ccc(CNc2ccc(-c3ccccc3OC)nn2)cc1 7.46%
CN(C(=O)c1cccc(C(F)(F)F)c1)C1CCCc2ccccc21 (stereo not given) -1.53%
Cc1n[nH]c(C)c1CCN(C)Cc1cn(C)nc1-c1ccc2c(c1)OCCO2 0.263%
COc1ccc(NC(=O)CC(CC(=O)O)c2cc(OC)c(OC)c(OC)c2)cc1 (stereo not given) 1.78%
Cc1ccc(NC(=S)N(CCCN2CCCC2)Cc2cccn2Cc2ccc(Cl)cc2)cc1C 7.5%
O=C1CN(C(=O)COc2ccc(F)cc2Br)c2ccccc2N1 -1.17%
O=C(C1CC1)N1CCc2cc(S(=O)(=O)N3CCOCC3)ccc21 2.05%
CS(=O)(=O)c1ccc(C(=O)NC2CCCc3ccccc32)cc1 (stereo not given) 4.04%
COC(=O)c1ccccc1NC(=S)N1CCN(C2CCCCC2)CC1 0.591%
Cc1ccccc1NC(=O)c1ccc(NC(=O)C2CCCO2)cc1 (stereo not given) -2.35%
CC(NC(=S)NC(=O)c1ccccc1Br)c1ccccc1 (stereo not given) 1.12%
COc1ccc(OC)c(-c2csc(NC(=O)c3ccc4c(c3)OCO4)n2)c1 0.356%
CCN(Cc1cnn(C)c1)C(=O)C1CCC(=O)N(CCc2ccc(OC)cc2)C1 (stereo not given) 0.165%
CC(=O)Nc1sc(NC(=O)c2ccc(C)cc2)nc1-c1cccs1 -1.3%
O=C(NCCc1ccccc1F)c1ccc2c(c1)OCCO2 2.65%
O=C(CNC(=O)c1ccccc1Cl)N/N=C/c1ccc2c(c1)OCO2 1.37%
CCc1nnc(NS(=O)(=O)c2ccc(N3C(=O)c4ccccc4C3=O)cc2)s1 1.69%
Cc1cccc(NC(=O)CCNC(=O)c2ccc(Br)cc2)c1 -2.95%
COc1ccc(CCNS(=O)(=O)c2ccccc2)cc1OC -8.76%
COC(=O)c1cc(S(=O)(=O)NCCN2CCN(c3ccccc3F)CC2)c[nH]1 0.413%
CCOC(=O)N1CCN(C(=O)c2ccc3c(=O)n(-c4ccc(OC)cc4OC)c(=S)[nH]c3c2)CC1 1.69%
COc1ccccc1/C=N/NC(=O)c1ccc2c(c1)OCO2 2.16%
